Results: the supplement of paper PMC6089552
About 300 (9.4%) of roughly 3,200 compounds showed activity. Shown is part of a subset that was picked to be rich in actives.

System: A673/TR/shEF
Experiment: cell viability (LOESS-normalised, relative to median of negative controls) (log2 ratio); higher = more viable cells (less compound effect), active = hit call of the paper (over 3 MAD below the median)
Settings: treatment time: 72 h
Outline: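 Doxycycline, present or absent from 24 h before compounds, was used to induce EWS-FLI1 shRNA knockdown in A673/TR/shEF Ewing sarcoma cells at 1,500 per well in 384-well plates. Cells then received library compounds at two or more concentrations, or DMSO controls, for three days. Viability was measured by CellTiter-Glo luminescence on an Envision reader, and per-plate LOESS correction, division by the negative-control median and log2 transformation followed.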

[1] = 0.25 µM, library screen: screen1, EWS-FLI1 expression: high (no doxycycline)
[2] = 0.25 µM, library screen: screen1, EWS-FLI1 expression: low (doxycycline-induced shRNA knockdown)
[3] = 0.25 µM, library screen: screen2, EWS-FLI1 expression: high (no doxycycline)
[4] = 0.25 µM, library screen: screen2, EWS-FLI1 expression: low (doxycycline-induced shRNA knockdown)
[5] = 2.5 µM, library screen: screen1, EWS-FLI1 expression: high (no doxycycline)
[6] = 2.5 µM, library screen: screen1, EWS-FLI1 expression: low (doxycycline-induced shRNA knockdown)
[7] = 2.5 µM, library screen: screen2, EWS-FLI1 expression: high (no doxycycline)
[8] = 2.5 µM, library screen: screen2, EWS-FLI1 expression: low (doxycycline-induced shRNA knockdown)

Measured: cell viability (log2)

NC[C@H](O)c1ccc(O)c(O)c1
inactive: [1] 0.152 | [2] -0.0124 | [3] 0.069 | [4] 0.102 | [5] 0.127 | [6] 0.154 | [7] 0.0755 | [8] 0.101

CS(=O)(=O)CCCCN=C=S
inactive: [1] 0.17 | [2] 0.115 | [5] 0.227 | [6] 0.0923

NS(O)(O)Cc1noc2ccccc12
inactive: [3] 0.153 | [4] 0.0786 | [7] 0.183 | [8] 0.124

O=C(c1cc(-c2ccccc2)nc2ccccc12)N1CCN(c2ccccc2)CC1
inactive: [1] 0.112 | [2] 0.0402 | [5] 0.113 | [6] 0.188

CC1CN(C(=O)c2cc(-c3ccccc3)nc3ccccc23)CC(C)O1 (stereo unspecified)
active: [1] -2.9 | [2] -2.55
inactive: [5] 0.0982 | [6] 0.0382

O=C(c1cc(-c2ccccc2)nc2ccccc12)N1CCCC1
inactive: [1] 0.0657 | [2] 0.0915 | [5] 0.129 | [6] -0.0754

Cc1cccc(C)c1OCC(N)C(C)C (stereo unspecified)
inactive: [3] 0.0355 | [4] -0.033 | [7] 0.0196 | [8] 0.00962

COc1cccc2c1CCC1CC(=O)CC[C@]21C (stereo partly specified)
inactive: [1] 0.0982 | [2] 0.0827 | [5] 0.058 | [6] 0.11

OC[C@@H](O)[C@@H](O)C(O)[C@H](O)[C@@H](O)CO (stereo partly specified)
inactive: [1] 0.0348 | [2] 0.0046 | [5] 0.138 | [6] 0.018

C=CCc1ccccc1OCC(O)CNC(C)C (stereo unspecified)
inactive: [1] 0.0845 | [2] 0.135 | [4] 0.0871 | [5] 0.0928 | [6] 0.0547 | [7] 0.0869 | [8] 0.156
active: [3] -0.203

CC(C)NCC(O)COc1cccc2ccccc12 (stereo unspecified)
inactive: [1] 0.149 | [2] 0.0263 | [3] 0.19 | [4] 0.128 | [5] 0.146 | [6] -0.0491 | [7] 0.0197 | [8] 0.0681

CC(C)NC[C@H](O)COc1cccc2ccccc12
inactive: [3] 0.141 | [4] 0.0581 | [7] 0.131 | [8] 0.11

CN1[C@@H]2CC[C@@H]1CC(OC(c1ccccc1)c1ccccc1)C2 (stereo partly specified)
inactive: [1] 0.132 | [2] 0.107 | [3] 0.135 | [4] 0.0858 | [5] 0.0835 | [6] 0.0797 | [7] 0.114 | [8] 0.0926

O=C(CCCCCCC(=O)Nc1ccccc1)NO
inactive: 0.103 µM, library screen: screen3, EWS-FLI1 expression: high (no doxycycline) 0.0138 | 0.103 µM, library screen: screen3, EWS-FLI1 expression: low (doxycycline-induced shRNA knockdown) 0.0808 | [3] 0.16 | [4] 0.101 | 0.308 µM, library screen: screen3, EWS-FLI1 expression: high (no doxycycline) 0.0409 | 0.308 µM, library screen: screen3, EWS-FLI1 expression: low (doxycycline-induced shRNA knockdown) 0.115 | 0.926 µM, library screen: screen3, EWS-FLI1 expression: high (no doxycycline) 0.0465 | 0.926 µM, library screen: screen3, EWS-FLI1 expression: low (doxycycline-induced shRNA knockdown) 0.156 | [7] 0.0836 | [8] 0.0743 | 2.8 µM, library screen: screen3, EWS-FLI1 expression: high (no doxycycline) -0.083 | 2.8 µM, library screen: screen3, EWS-FLI1 expression: low (doxycycline-induced shRNA knockdown) -0.944
active: 8.3 µM, library screen: screen3, EWS-FLI1 expression: high (no doxycycline) -1.12 | 8.3 µM, library screen: screen3, EWS-FLI1 expression: low (doxycycline-induced shRNA knockdown) -0.391 | 25 µM, library screen: screen3, EWS-FLI1 expression: high (no doxycycline) -2.67 | 25 µM, library screen: screen3, EWS-FLI1 expression: low (doxycycline-induced shRNA knockdown) -1.56

O=C(Nc1ccccc1)Nc1ccccc1
inactive: [1] -0.0389 | [2] 0.0106 | [5] 0.0741 | [6] -0.00546

O=C(Cc1ccccc1)NO
inactive: [1] 0.111 | [2] 0.0668 | [5] 0.126 | [6] 0.0445

Cc1c2oc3c(C)ccc(C(=O)NC4C(=O)NC(C(C)C)C(=O)N5CCCC5C(=O)N(C)CC(=O)N(C)C(C(C)C)C(=O)OC4C)c3nc-2c(C(=O)NC2C(=O)NC(C(C)C)C(=O)N3CCCC3C(=O)N(C)CC(=O)N(C)C(C(C)C)C(=O)OC2C)c(N)c1=O (stereo unspecified)
active: [1] -4.25 | [2] -4.25 | [5] -4.23 | [6] -4.26

COc1ccc(OC)c(CN2CCN(Cc3ccc([N+](=O)[O-])cc3)CC2)c1
inactive: [1] 0.0199 | [2] 0.014 | [5] -0.0107 | [6] 0.0533

O=C(O)c1cc2cc(Cl)ccc2[nH]1
inactive: [1] 0.0631 | [2] -0.00653 | [5] 0.106 | [6] 0.0362

O=C(O)c1cc2cc(F)ccc2[nH]1
inactive: [1] 0.0776 | [2] -0.00933 | [4] 0.0925 | [5] 0.156 | [6] 0.00267 | [7] 0.154 | [8] 0.0908
active: [3] -0.173

O=C(O)c1cc2ccccc2[nH]1
inactive: [1] 0.123 | [2] 0.0929 | [5] 0.0969 | [6] 0.132
